# An excerpt weighted towards active compounds, which were near 2.5% of everything screened.
# ASK1 primary – inhibitors of human ASK1 kinase. Q99683. AlphaScreen MKK6 phosphorylation by ASK1, luminescence. inhibition, % at 7.44 µM. 22,000 compounds, 0.99% hits; in the data active = inhibition above about 35%;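 also: 0% = median of compound wells and 100% = no enzyme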
# ULK1 primary – inhibitors of human ULK1 kinase | O75385 | AlphaScreen Atg13 phosphorylation by ULK1, luminescence | inhibition, % at 5.96 µM | 30,000 compounds, 1.9% hits; in the data active = inhibition above about 43%;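 also: 0% = median of compound wells and 100% = no enzyme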
# Numbers without * were called inactive; nt = not tested or not shown.
SMILES,ASK1 primary,ULK1 primary
Cc1cncc2cccc(N3CCNCC3)c12,3,4
CC12CC[C@H]3[C@@H](CCC4=CC(=O)CC[C@@H]43)[C@@H]1CC[C@@H]2O (some centres undefined),nt,-3
CN(C)[C@@H]1C(=O)C(C(N)=O)=C(O)[C@@]2(O)C(=O)C3=C(O)c4c(O)cccc4[C@@](C)(O)[C@H]3C[C@@H]12,nt,24
CCC(=O)OC(Cc1ccccc1)(c1ccccc1)[C@H](C)CN(C)C (some centres undefined),nt,95*
CN(C)[C@@H]1C(=O)C(C(N)=O)=C(O)[C@@]2(O)C(=O)C3=C(O)c4c(O)ccc(Cl)c4[C@@](C)(O)C3C[C@@H]12 (some centres undefined),nt,49*
CC(CO)NC(=O)C1C=C2c3cccc4[nH]cc(c34)C[C@H]2N(C)C1 (some centres undefined),nt,22
O=C(Nc1ccc(O)cc1)C(Cl)(Cl)Cl,nt,6
CCN(CC)C(=O)N[C@H]1C=C2c3cccc4[nH]cc(c34)C[C@H]2N(C)C1,nt,62*
CN(C)C1C(=O)C(C(N)=O)=C(O)C2(O)C(=O)C3=C(O)c4c(O)cccc4C(C)(O)C3CC12 (centres undefined),nt,72*
CCOC(=O)C1=C(NC(=O)CC)c2ccccc2CC12CCCC2,nt,8
O=C(NCCN1CCOCC1)c1cccc(Cl)n1,-19,-5
C[C@H](N)[C@H](O)c1ccccc1,nt,-10
C=C1C[C@@H]2[C@H](CCC3(C)C(=O)CC[C@@H]23)C2(C)C=CC(=O)C=C12 (some centres undefined),nt,0
C[C@H](N)[C@H](O)c1ccc(O)c(O)c1,nt,71*
CC(CC(C(N)=O)(c1ccccc1)c1ccccc1)N(C)C (centres undefined),nt,2

# Screens: PubChem BioAssay, The Scripps Research Institute Molecular Screening Center
